# Measurements as given in the supplement of paper PMC8728848.
# The full list was thinned out, with the strongest signals kept by preference.
# What was measured:
# Assay in all cases: glycan array binding signal (z-score within array); higher = stronger binding
# Conditions in all cases: glycan notation: IUPAC condensed, linker removed
# [1] = tested on: Neu5Ac(a2-6)Gal(b1-4)GlcNAc(b1-2)[Neu5Ac(a2-6)Gal(b1-4)GlcNAc(b1-4)]Man(a1-3)[GlcNAc(b1-4)][Neu5Ac(a2-6)Gal(b1-4)GlcNAc(b1-4)Man(a1-6)]Man(b1-4)GlcNAc(b1-4)GlcNAc
# In short: (§1)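 Glycan array binding is given as a within-array Z-score, which can be read as non-binding when negative. The arrays, 3228 of them, came from the Consortium for Functional Glycomics database and were retained only where the protein sequence was available. Z-scores were averaged across arrays of the same protein sequence at different concentrations or buffers and across linkers.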
# [2] = tested on: Neu5Ac(a2-6)Gal(b1-4)GlcNAc(b1-3)Gal(b1-4)GlcNAc(b1-3)Gal(b1-4)GlcNAc(b1-2)Man(a1-3)[Neu5Ac(a2-6)Gal(b1-4)GlcNAc(b1-3)Gal(b1-4)GlcNAc(b1-3)Gal(b1-4)GlcNAc(b1-2)Man(a1-6)]GalNAc
# In short: as §1
# [3] = tested on: Neu5Ac(a2-6)Gal(b1-4)GlcNAc(b1-3)Gal(b1-4)GlcNAc(b1-3)[Neu5Ac(a2-6)Gal(b1-4)GlcNAc(b1-3)Gal(b1-4)GlcNAc(b1-6)]GalNAc
# In short: as §1
# [4] = tested on: Neu5Ac(a2-6)Gal(b1-4)GlcNAc(b1-3)Gal(b1-3)GlcNAc
# In short: as §1
# [5] = tested on: Neu5Ac(a2-6)Gal(b1-4)GlcNAc(b1-3)Gal(b1-4)[Fuc(a1-3)]GlcNAc(b1-3)Gal(b1-4)[Fuc(a1-3)]GlcNAc
# In short: as §1
# [6] = tested on: Neu5Ac(a2-6)Gal(b1-4)GlcNAc
# In short: as §1
# [7] = tested on: Neu5Ac(a2-6)Gal(b1-4)GlcNAc(b1-6)[Gal(b1-3)]GalNAc
# In short: as §1
# Neu5Ac(a2-6)Gal(b1-4)Glc = tested on: Neu5Ac(a2-6)Gal(b1-4)Glc
# In short: as §1
# Sequence of Neurocan (Homo sapiens), O14594 (O14594 other isoform, or with tags, fused parts or gaps): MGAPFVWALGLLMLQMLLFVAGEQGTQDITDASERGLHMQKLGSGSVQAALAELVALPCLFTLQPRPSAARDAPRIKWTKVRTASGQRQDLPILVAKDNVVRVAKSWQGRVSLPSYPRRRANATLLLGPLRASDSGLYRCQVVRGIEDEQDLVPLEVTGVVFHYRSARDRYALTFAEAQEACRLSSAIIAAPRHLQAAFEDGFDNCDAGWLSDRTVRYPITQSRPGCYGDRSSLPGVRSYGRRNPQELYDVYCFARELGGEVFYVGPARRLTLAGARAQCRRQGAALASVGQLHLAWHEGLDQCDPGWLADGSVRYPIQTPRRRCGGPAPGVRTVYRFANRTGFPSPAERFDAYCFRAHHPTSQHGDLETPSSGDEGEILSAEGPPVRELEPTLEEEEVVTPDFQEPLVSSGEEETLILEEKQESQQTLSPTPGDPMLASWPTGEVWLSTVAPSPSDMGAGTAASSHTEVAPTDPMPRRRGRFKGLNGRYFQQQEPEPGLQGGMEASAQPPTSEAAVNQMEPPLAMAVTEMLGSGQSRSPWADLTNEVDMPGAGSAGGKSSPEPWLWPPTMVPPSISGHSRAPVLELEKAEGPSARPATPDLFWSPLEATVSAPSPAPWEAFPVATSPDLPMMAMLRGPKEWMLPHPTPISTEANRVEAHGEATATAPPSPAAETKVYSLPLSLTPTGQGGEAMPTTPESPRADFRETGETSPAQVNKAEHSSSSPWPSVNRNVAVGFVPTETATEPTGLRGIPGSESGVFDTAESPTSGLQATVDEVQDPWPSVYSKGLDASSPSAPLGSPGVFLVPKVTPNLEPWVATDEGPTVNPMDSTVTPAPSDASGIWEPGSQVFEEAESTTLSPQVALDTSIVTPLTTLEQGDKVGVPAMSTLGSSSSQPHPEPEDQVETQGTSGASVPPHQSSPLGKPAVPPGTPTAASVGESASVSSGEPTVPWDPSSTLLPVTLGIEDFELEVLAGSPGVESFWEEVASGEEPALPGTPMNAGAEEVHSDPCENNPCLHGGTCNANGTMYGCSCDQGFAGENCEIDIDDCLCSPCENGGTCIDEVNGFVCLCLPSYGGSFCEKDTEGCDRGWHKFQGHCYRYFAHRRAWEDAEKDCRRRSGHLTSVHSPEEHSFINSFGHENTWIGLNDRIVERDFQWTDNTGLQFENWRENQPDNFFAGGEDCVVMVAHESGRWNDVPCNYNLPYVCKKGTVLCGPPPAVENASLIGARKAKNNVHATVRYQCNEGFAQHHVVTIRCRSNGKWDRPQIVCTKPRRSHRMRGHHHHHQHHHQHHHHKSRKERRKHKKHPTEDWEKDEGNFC
# Sequence of Avaren (Actinomycete K97) (chain, as listed by the source): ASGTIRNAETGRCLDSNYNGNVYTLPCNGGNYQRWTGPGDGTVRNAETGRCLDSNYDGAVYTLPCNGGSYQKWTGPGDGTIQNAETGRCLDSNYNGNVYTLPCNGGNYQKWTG
# Sequence of PILRb (Mus musculus), Q2YSF2 (Q2YSF2 entry or part of it): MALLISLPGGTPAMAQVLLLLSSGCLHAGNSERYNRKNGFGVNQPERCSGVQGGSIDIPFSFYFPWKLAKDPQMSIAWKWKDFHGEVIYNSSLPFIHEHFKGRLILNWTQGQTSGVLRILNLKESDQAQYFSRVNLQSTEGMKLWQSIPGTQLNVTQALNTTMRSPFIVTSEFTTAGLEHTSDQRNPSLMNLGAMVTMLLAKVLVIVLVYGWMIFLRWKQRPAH
# Sequence of Regenerating Gene IV (Homo sapiens), Q9BYZ8 (Q9BYZ8 whole entry, looked up): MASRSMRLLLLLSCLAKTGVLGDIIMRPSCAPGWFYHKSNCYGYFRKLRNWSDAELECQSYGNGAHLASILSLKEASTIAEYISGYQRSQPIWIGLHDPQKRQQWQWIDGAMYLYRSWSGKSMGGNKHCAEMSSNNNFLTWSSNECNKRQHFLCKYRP
# Sequence of C3b (Homo sapiens), P01024 (P01024 23-667): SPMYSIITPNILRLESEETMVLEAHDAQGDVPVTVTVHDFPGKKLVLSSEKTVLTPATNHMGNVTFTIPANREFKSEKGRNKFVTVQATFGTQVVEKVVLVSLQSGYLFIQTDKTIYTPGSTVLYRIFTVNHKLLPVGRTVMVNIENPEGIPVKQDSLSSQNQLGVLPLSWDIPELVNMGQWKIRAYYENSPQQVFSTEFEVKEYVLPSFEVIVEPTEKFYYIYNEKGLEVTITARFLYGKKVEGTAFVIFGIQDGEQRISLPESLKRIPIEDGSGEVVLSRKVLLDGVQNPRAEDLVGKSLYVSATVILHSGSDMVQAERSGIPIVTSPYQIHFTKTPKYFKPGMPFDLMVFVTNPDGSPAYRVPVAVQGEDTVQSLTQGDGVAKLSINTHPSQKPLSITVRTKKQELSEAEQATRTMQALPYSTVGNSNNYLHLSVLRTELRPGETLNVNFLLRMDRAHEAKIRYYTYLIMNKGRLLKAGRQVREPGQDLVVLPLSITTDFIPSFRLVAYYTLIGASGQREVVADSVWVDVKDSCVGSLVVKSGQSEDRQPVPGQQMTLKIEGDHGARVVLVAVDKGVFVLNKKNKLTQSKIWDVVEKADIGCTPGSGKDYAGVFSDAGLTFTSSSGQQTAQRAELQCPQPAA
substance,measurement,setting,value
MpAFP RI GFP (Marinomonas primoryensis),glycan array binding signal (z-score),[1],0.092
same,glycan array binding signal (z-score),[2],3.43
same,glycan array binding signal (z-score),[3],1.36
"Neurocan (Homo sapiens), O14594",glycan array binding signal (z-score),[4],0.267
same,glycan array binding signal (z-score),[5],-1.44
"Siglec-8 (Homo sapiens), Q9NYZ4",glycan array binding signal (z-score),[5],0.008
same,glycan array binding signal (z-score),[6]; mutation: R125K,-0.306
Avaren (Actinomycete K97),glycan array binding signal (z-score),[7],-0.134
"Regenerating Gene IV (Homo sapiens), Q9BYZ8",glycan array binding signal (z-score),[6],-0.335
"PILRb (Mus musculus), Q2YSF2",glycan array binding signal (z-score),[6],-0.349
"C3b (Homo sapiens), P01024",glycan array binding signal (z-score),Neu5Ac(a2-6)Gal(b1-4)Glc,-0.687
